# The other results are listed elsewhere or left out. How many sequences the whole screen found active is unknown.
# B1: VH:VL chains; a variant is named by its letters at X, in order (parent)
# chain 1: QVQLVQSGAEVKKPGASVKVSCKASGYTFTDYXMHWVRQAPGQGLEWMGXVNPNXXXTTYNQKFEGRVTMTTDTSTSTAYMELRSLRSDDTAVYYCARXNXLDXWGQGTTVTVSS
# chain 2: DIQMTQSPSSLSASVGDRVTITCSVSSSVSSIYLHWYQQKPGKAPKLLIYSTSNLASGVPSRFSGSGSGTDFTLTISSLQPEDFATYYCQVYSGYPLTFGGGTKVEIK
# Variants of: B1
# Assay: yeast display scFab, FACS + sequencing
# Details: with MET
# Outline: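 Antigen binding was called positive for sequences present in both antigen-positive samples and negative for those present only in the input. These calls came from deep sequencing, in two replicates, of round-3 sorted and input populations from a heavy-chain CDR mutant scFab yeast surface library. The library was first enriched twice magnetically on HGFR-Fc-coated Protein A beads and then by FACS, gating the top 50% antigen-positive cells after 3 h labelling at room temperature with 1 nM HGFR-Fc plus anti-Myc in PBSB with 1% milk.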
row,Variant,antigen binding call
1,SKAKGAWD,binds
2,SEARSDWD,no binding
3,SKRETAWS,binds
4,DKAKGDGS,no binding
5,FEETDAGD,no binding
6,FEARDYWD,binds
7,SKAKGAWS,binds
8,SKAGDAWD,no binding
9,SETKGDWD,no binding
10,DATGNVWS,no binding
11,YATTSFSF,no binding
12,FGTKGAWD,no binding
13,FKAKGAWD,binds
14,SKTKSDVD,no binding
15,SKAKGSSD,binds
16,SKRKSSSD,no binding
17,SKTRGAWD,binds
18,SKERGDVD,no binding
19,FGEEDFSS chain 1 W105R,no binding
20,VGGTSDVV,no binding
21,VEEEGSGV,no binding
22,VRTKAVAY,no binding
23,VEETSSLD,no binding
24,VRAGSSLD,binds

row,Variant,antigen binding call
1,VRAGDSLD,binds
2,VTGEDSLD,no binding
3,VRTGDSAY,binds
4,VRAGDDVD,no binding
5,VRGKDSLD,binds
6,DRTGDDVY,no binding
7,VTGTSSLD,no binding
8,VEAGDSLD,no binding
9,VTTKSYLV,no binding
10,DAARGDGV,no binding
11,VAGTGSLD,no binding
12,VRTGDSLD,binds
13,VRTGDDGV,no binding
14,VRAGSSWD,binds
15,VRKGGSLD,binds
16,VKTGGSLD,no binding
17,AETKGFAV,no binding
18,VKGASDVA,no binding
19,YEGGTSGA,no binding
20,YRGRASGA,binds
21,VRAGADVA,no binding
22,YTGTSSGA,no binding
23,YRAAGSGA,binds
24,YRGGASGA,binds

row,Variant,antigen binding call
1,YRAGAAVA,binds
2,YGGRAAGA,no binding
3,VEEEGDAV,no binding
4,DRAGDAGA,no binding
5,YRAGASLA,binds
6,YRGANSGA,no binding
7,YRARSSGA,binds
8,DRAGDSGA,no binding
9,YRARSAGA,binds
10,SREAASLA,no binding
11,YRAGSSGA,binds
12,DEGGDAGD,no binding
13,VAEKGDAA,no binding
14,VEKGGDWD,no binding
15,FKGEGDVY,no binding
16,VKTGGDVA,no binding
17,YRAGASGA,binds
18,YRKEAAAA,binds
19,YRKEGAAA,binds
20,DAKEGAAA,no binding
21,YRKGSAAA,binds
22,VAEAAVGD,no binding
23,AETKGDWV,no binding
24,VEGTSAVY,no binding

row,Variant,antigen binding call
1,VKKEDDVV,no binding
2,VEGGGFAY,no binding
3,VRGGGAAV,binds
4,VRGTGAVY,no binding
5,VRGGGAAY,binds
6,VRAGGDWV,no binding
7,VREGAAAV,no binding
8,VRGAGAWV,no binding
9,VRGGGAWV,binds
10,VRAGGAWV,binds
11,VAGGGAAV,no binding
12,DTTGSAVV,no binding
13,FTGTSDLY,no binding
14,FRGRGSWS,binds
15,FRGRDYGS,no binding
16,FRGRGAWS,binds
17,FEATASWS,no binding
18,FRGRGSVS,binds
19,FRGRDFGS,no binding
20,FRGRDSWS,binds
21,AGGGNDGA,no binding
22,VTGGDDWY,no binding
23,AARADAVV,no binding
24,FRGRGAGS,binds

row,Variant,antigen binding call
1,FRGRGAAS,binds
2,FRGRGALS,binds
3,FRGRGSLS,binds
4,FRGRGDLS,no binding
5,FRGRGFLS,no binding
6,SGKKSSGV,no binding
7,VEGTSAVF,no binding
8,FRGRASLS,binds
9,YAAKSDGY,no binding
10,YRRRGAGY,binds
11,YRRRGFGY,binds
12,YRRRGDGY,binds
13,YRRRGVGY,binds
14,DRERGDGY,no binding
15,FAAAGFVA,no binding
16,VKREAVGV,no binding
17,YRRRGSGY,binds
18,YRRRGFGS,binds
19,VREGDYLS,no binding
20,YRTRGALS,binds
21,DREEGAGS,no binding
22,YAREAALS,no binding
23,YRTGAALS,binds
24,SRTRGFGS,no binding

row,Variant,antigen binding call
1,VRTRGALS,binds
2,DAEESDGA,no binding
3,DGTKSYGV,no binding
4,VTGGDDWV,no binding
5,FKTKSDAV,no binding
6,FKTESAAV,binds
7,FAEGAAAV,no binding
8,YTTGGAAV,no binding
9,DKTGDAAV,no binding
10,FKTGGAAV,binds
11,AKTKSDVA,no binding
12,DATGGDVY,no binding
13,VAEKGDWY,no binding
14,FATTDSVD,no binding
15,FRTGDSWD,binds
16,FRTGDSVD,binds
17,FGKEDSVD,no binding
18,YARADDVA,no binding
19,FGAKGSSS,no binding
20,VKAGDAWS,no binding
21,YRRKGSSS,binds
22,YRAKGSSS,binds
23,YRAGDSSS,binds
24,VKAGDSSS,binds

row,Variant,antigen binding call
1,VEAGDSSS,no binding
2,SEGTSAVF,no binding
3,DTKAASSS,no binding
4,DKERGDLV,no binding
5,DTRTAYGF,no binding
6,YRAKSSSS,binds
7,YRAEGSSS,binds
8,VKGRADVF,no binding
9,YRGGDSAY,binds
10,YAGGDFAY,no binding
11,DREEGSSY,no binding
12,YRAGGSSY,binds
13,DRGGDDWY,no binding
14,DRGGDDVY,no binding
15,ARGKASSY,no binding
16,YRGGDSSY,binds
17,YRGGDDLY,no binding
18,DRREGYGA,no binding
19,DTTRDDSD,no binding
20,VTTKSDWV,no binding
21,AGKGGFAY,no binding
22,VEARNDWA chain 1 M81I,no binding
23,YRRGGAWD,binds
24,YETKGDWD,no binding

row,Variant,antigen binding call
1,AETKGDWD,binds
2,FRRGGAWD,binds
3,VETKGDWD,no binding
4,YRRRGAWD,binds
5,DTEGGSAS,no binding
6,DEGGTAVV,no binding
7,DGARNAAA,no binding
8,DEGGTAGV,no binding
9,DEGGTDLD,no binding
10,DATEDDSA,no binding
11,YRRRGDWD,binds
12,FRRRGDWY,no binding
13,YTRGADWY,no binding
14,YTKRGDWD,no binding
15,YRRRGDWY,binds
16,YRGKGAWS,binds
17,YRGKGSWS,binds
18,DEEASSWA,no binding
19,DTGTGDVA,no binding
20,VRAGDSVA,binds
21,VKRGDDVA,no binding
22,VRAGDDGA,no binding
23,VRRGDFWA,no binding
24,VEAGDAVA,no binding

row,Variant,antigen binding call
1,VRAGDAGA,binds
2,VRATGSVY,no binding
3,VEAGDDGA,no binding
4,VRRGDSVA,binds
5,VRAGGSVA,binds
6,VTAGDDVA,no binding
7,VRARGVVA,no binding
8,VGGRADGF,no binding
9,SKTKSDGA,no binding
10,DAGGAAGD,no binding
11,ATTKSAVA,no binding
12,VRRASSVA,binds
13,VRAEGSVA,binds
14,FRAEGSVA,binds
15,VKAGDDVA,no binding
16,YKAGDSVA,binds
17,VTRGADAV,no binding
18,SGAGDYSD,no binding
19,VRAGDSSA,binds
20,VEAGDSSA,no binding
21,VAEKGFGA,no binding
22,VRAGGFGA,binds
23,VTGGDSSA,no binding
24,VRGTGFGA,no binding

# Reference: the emibetuzumab library of Makowski et al. (2022)
